Source: PubChem BioAssay (NCATS)
Inconclusive results are not listed. Where a call stands in place of a potency, no number is given. Values without a mark were called inactive. Calls of active or inactive are those of the source. Unless noted, calls come from the whole dose curve; as a rule, active = well fitted inhibition curve with a large enough effect; inconclusive = small, poorly fitted or top-dose-only effect; inactive = flat fitted curve, though single readings scatter.

How the values were obtained:
[1] = S16 Schwann cell PMP22 intronic element beta-lactamase assay (AID 624044; calls by dose curve; note: nearly all actives have a fitted effect of over 15% in size); conditions: S16 rat Schwann cells, PMP22 element beta-lactamase FRET, 24 h; ratio activity, negative = inhibition: at 38.3 µM (top of the series)
Outline: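 Beta-lactamase reporter under a PMP22 intronic regulatory element in stable S16 rat Schwann cells; 24 h compound exposure. 460 nm blue signal normalized between DMSO (0%) and potassium clavulanate, with 535 nm FRET tracking viability; curves classed by r2 and response.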

3D7 = assay: qHTS profiling for inhibitors of Plasmodium falciparum proliferation (AID 504749); note: nearly all actives have a fitted effect of over 60% in size; conditions: P. falciparum in erythrocytes, SYBR Green DNA, 72 h; series mostly up to 28.7 µM
Outline: (§1)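 SYBR Green fluorescence (ex 485 nm, em 535 nm) reports parasite DNA after 72 h compound exposure of infected red cells at 0.3% parasitemia, 2.5% hematocrit; signal normalized to 0.29 uM artemisinin and vehicle wells.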

ATS189 = assay: as above; conditions: P. falciparum in erythrocytes, SYBR Green DNA, 72 h; series mostly up to 28.7 µM
Outline: as §1

CP250 = assay: as above; conditions: P. falciparum in erythrocytes, SYBR Green DNA, 72 h; series mostly up to 28.7 µM
Outline: as §1

CP256 = assay: as above; conditions: P. falciparum in erythrocytes, SYBR Green DNA, 72 h; series mostly up to 28.7 µM
Outline: as §1

DFO2036 = assay: as above; conditions: P. falciparum in erythrocytes, SYBR Green DNA, 72 h; series mostly up to 28.7 µM
Outline: as §1

ICS = assay: as above; conditions: P. falciparum in erythrocytes, SYBR Green DNA, 72 h; series mostly up to 28.7 µM
Outline: as §1

N140 = assay: as above; conditions: P. falciparum in erythrocytes, SYBR Green DNA, 72 h; series mostly up to 28.7 µM
Outline: as §1

TAB109 = assay: as above; conditions: P. falciparum in erythrocytes, SYBR Green DNA, 72 h; series mostly up to 28.7 µM
Outline: as §1

W2 = assay: as above; conditions: P. falciparum in erythrocytes, SYBR Green DNA, 72 h; series mostly up to 28.7 µM
Outline: as §1

AA1029 = assay: as above; conditions: P. falciparum in erythrocytes, SYBR Green DNA, 72 h; series mostly up to 28.7 µM
Outline: as §1

AS120 = assay: as above; conditions: P. falciparum in erythrocytes, SYBR Green DNA, 72 h; series mostly up to 28.7 µM
Outline: as §1

CP217 = assay: as above; conditions: P. falciparum in erythrocytes, SYBR Green DNA, 72 h; series mostly up to 28.7 µM
Outline: as §1

CP335 = assay: as above; conditions: P. falciparum in erythrocytes, SYBR Green DNA, 72 h; series mostly up to 28.7 µM
Outline: as §1

PAD = assay: as above; conditions: P. falciparum in erythrocytes, SYBR Green DNA, 72 h; series mostly up to 28.7 µM
Outline: as §1

SC27B = assay: as above; conditions: P. falciparum in erythrocytes, SYBR Green DNA, 72 h; series mostly up to 28.7 µM
Outline: as §1

TAB113 = assay: as above; conditions: P. falciparum in erythrocytes, SYBR Green DNA, 72 h; series mostly up to 28.7 µM
Outline: as §1

CP265 = assay: as above; conditions: P. falciparum in erythrocytes, SYBR Green DNA, 72 h; series mostly up to 28.7 µM
Outline: as §1

ECU = assay: as above; conditions: P. falciparum in erythrocytes, SYBR Green DNA, 72 h; series mostly up to 28.7 µM
Outline: as §1

PC26 = assay: as above; conditions: P. falciparum in erythrocytes, SYBR Green DNA, 72 h; series mostly up to 28.7 µM
Outline: as §1
Potency is the fitted concentration of half-maximal effect.

| Structure (SMILES) | Potency [1] | Potency (3D7) | Potency (ATS189) | Potency (CP250) | Potency (CP256) | Potency (DFO2036) | Potency (ICS) | Potency (N140) | Potency (TAB109) | Potency (W2) | Potency (AA1029) | Potency (AS120) | Potency (CP217) | Potency (CP335) | Potency (PAD) | Potency (SC27B) | Potency (TAB113) | Potency (CP265) | Potency (ECU) | Potency (PC26) |
| --- | --- | --- | --- | --- | --- | --- | --- | --- | --- | --- | --- | --- | --- | --- | --- | --- | --- | --- | --- | --- |
| O=C(O)c1ccccc1-c1c2ccc(=O)cc-2oc2cc(O)ccc12 | inactive |  |  |  |  |  |  |  |  |  |  |  |  |  |  |  |  |  |  |  |
| CC1=C[C@@H](O)CC(C)(C)[C@@H]1/C=C/C(C)=C/C=C/C(C)=C/C=C/C=C(C)/C=C/C=C(C)/C=C/C1=C(C)C[C@H](O)CC1(C)C |  | 10 µM (active) | inactive | inactive | inactive | inactive | 5.01 µM (active) | 11.2 µM (active) | inactive | 6.75 µM (active) |  |  |  |  |  |  |  |  |  |  |
| NC(C(=O)O)C(O)c1ccc(O)c(O)c1 (configuration not stated) | inactive | 8.91 µM (active) |  |  |  |  | 11.2 µM (active) | 12.6 µM (active) |  |  |  |  |  |  |  |  |  |  |  |  |
| COC(=O)C1[C@@H](OC)C(OC(=O)COc2ccc(OC)cc2)C[C@@H]2CN3CCc4c([nH]c5cc(OC)ccc45)[C@H]3C[C@H]12 (some centres not stated) | inactive | 10 µM (active) | 11.2 µM (active) |  |  |  | 5.01 µM (active) | 11.2 µM (active) |  | 8.49 µM (active) | 10 µM (active) | 11.2 µM (active) | 11.2 µM (active) | 12 µM (active) | 11.2 µM (active) |  |  |  |  |  |
| CCC(=O)OC1C(N(C)C)CC(C)O[C@H]1O[C@H]1[C@H](C)[C@@H](O[C@H]2CC(OC)[C@@H](O)C(C)O2)[C@H](C)C(=O)O[C@@H](CC)[C@](C)(O)[C@@H](O)[C@H](C)C(=O)[C@@H](C)C[C@]1(C)O (some centres not stated) |  | inactive | inactive |  |  |  |  |  |  | 6.75 µM (active) |  | inactive |  |  | inactive | inactive | inactive |  |  |  |
| CC1=C(/C=C/C(C)=C\C=C\C(C)=C\C=C\C=C(C)\C=C\C=C(C)\C=C\C2=C(C)C[C@@H](O)CC2(C)C)C(C)(C)C[C@H](O)C1 |  |  |  |  | inactive |  | 1.12 µM (active) | 7.08 µM (active) |  | 8.49 µM (active) | 12.6 µM (active) | 12.6 µM (active) |  | 15.1 µM (active) | 14.1 µM (active) |  | inactive | inactive | 14.1 µM (active) |  |
| O=C1Oc2ccccc2C(=O)C1C(CC(O)c1ccc(-c2ccc(Br)cc2)cc1)c1ccccc1 (configuration not stated) |  | inactive |  |  |  |  |  | inactive | inactive |  | inactive | inactive | inactive |  |  | inactive | inactive | inactive |  | inactive |
| Nc1nc(Cl)nc2c1ncn2[C@@H]1O[C@H](CO)[C@H](O)C1F (some centres not stated) | 8.91 µM (active) | inactive | inactive | inactive | inactive | inactive | inactive | inactive | inactive | inactive | inactive | inactive | inactive | inactive | inactive | inactive | inactive | inactive | inactive | inactive |
| C[C@]12CCC(=O)C=C1[C@@H]1C[C@H]1[C@H]1[C@@H]3[C@@H]4C[C@H]4[C@@]4(CCC(=O)O4)[C@@]3(C)CC[C@@H]12 |  |  | inactive | inactive | inactive | inactive |  | inactive | inactive |  | inactive | inactive | inactive | inactive |  | inactive | inactive | inactive | inactive | inactive |
| CC1=C(C/C=C(\C)CCCC(C)CCCC(C)CCCC(C)C)C(=O)c2ccccc2C1=O (configuration not stated) | inactive | 8.91 µM (active) |  | inactive | inactive | inactive | 3.98 µM (active) |  |  | 4.78 µM (active) |  |  | inactive | 12 µM (active) | 7.94 µM (active) |  | 8.91 µM (active) |  | inactive | inactive |
| O=C(NC(CO)C(O)c1ccc([N+](=O)[O-])cc1)C(Cl)Cl (configuration not stated) | inactive |  |  |  | 11.2 µM (active) |  |  |  |  |  |  |  |  | 4.78 µM (active) | inactive | inactive |  |  | inactive | inactive |
| CC(C)CCCC(C)C1CC(=O)C2=C3CCC4CC(O)CCC4(C)C3CCC21C (configuration not stated) | inactive |  | inactive | inactive | inactive | inactive |  | inactive | inactive | 7.57 µM (active) | inactive | inactive | inactive |  | inactive | inactive |  | inactive | inactive | inactive |
| C=C1CC2C3C=C(C)C4=CC(=O)CCC4(C)C3CCC2(C)[C@@]1(OC(C)=O)C(C)=O (some centres not stated) |  |  |  | inactive |  | inactive |  | inactive | inactive |  |  | inactive |  |  |  | inactive |  | inactive | inactive |  |
